The source of these data is PubChem BioAssay AID489043 (National Center for Advancing Translational Sciences (NCATS), 2010).

Results filed as inconclusive are left out. Entries that show only a call come without a potency. Activity calls are given as the source filed them. Calls come from the whole dose curve; as a rule, active = well fitted activation curve with a large enough effect; inconclusive = small, poorly fitted or top-dose-only effect; inactive = flat fitted curve, though single readings scatter.
Potency is the fitted concentration of half-maximal effect.

Sequence of Relaxin receptor 2 (Homo sapiens) (Q8WXD0 whole entry, looked up): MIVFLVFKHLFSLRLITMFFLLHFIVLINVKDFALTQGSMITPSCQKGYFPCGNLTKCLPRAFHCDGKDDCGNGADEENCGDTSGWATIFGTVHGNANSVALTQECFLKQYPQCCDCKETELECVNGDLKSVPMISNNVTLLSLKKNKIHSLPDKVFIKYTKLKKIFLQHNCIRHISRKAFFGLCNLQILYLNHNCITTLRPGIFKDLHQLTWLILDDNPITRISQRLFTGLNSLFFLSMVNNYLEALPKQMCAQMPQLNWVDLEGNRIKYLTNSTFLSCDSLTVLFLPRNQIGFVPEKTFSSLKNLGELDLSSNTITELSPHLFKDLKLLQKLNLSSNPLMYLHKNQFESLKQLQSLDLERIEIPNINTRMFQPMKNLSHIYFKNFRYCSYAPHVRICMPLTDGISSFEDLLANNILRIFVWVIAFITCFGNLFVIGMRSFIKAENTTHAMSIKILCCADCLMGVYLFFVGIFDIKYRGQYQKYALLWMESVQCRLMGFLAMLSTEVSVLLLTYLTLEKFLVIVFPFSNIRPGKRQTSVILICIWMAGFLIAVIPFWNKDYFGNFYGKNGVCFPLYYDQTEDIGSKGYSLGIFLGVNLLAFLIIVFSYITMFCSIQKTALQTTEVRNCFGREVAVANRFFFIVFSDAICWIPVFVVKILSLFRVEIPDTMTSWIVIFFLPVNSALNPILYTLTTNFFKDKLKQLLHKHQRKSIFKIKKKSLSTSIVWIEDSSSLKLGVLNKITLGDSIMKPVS

In this assay the target is Relaxin receptor 2 (Homo sapiens) (UniProt Q8WXD0). As to the kind of experiment: qHTS Assay for Agonists of the Relaxin Receptor RXFP1: RXFP2 Hit Validation. Note: nearly all actives have a fitted effect of over 65% in size. The following applies: HEK293 RXFP2 cAMP TR-FRET, 30 min; series mostly up to 44.7 µM. The source says:
NIH Chemical Genomics Center [NCGC] NIH Molecular Libraries Probe Production Centers Network [MLPCN] MLPCN Grant: R03 MH085705-01A1 Assay Submitter (PI): Alexander Agoulnik NCGC Assay Overview: The relaxin hormone is involved in the variety of biological functions in normal tissues and diseases. The role of relaxin is well-established in female reproduction and parturition, mammary gland and endometrial development, maintenance of myometrial quiescence during pregnancy. Relaxin signaling through its G protein-coupled receptor (GPCR) RXFP1 results in ECM remodeling through regulation of collagen deposition, cell invasiveness, proliferation and overall tissue homeostasis. […] Recombinant human relaxin (rhRlx) is currently being tested in clinical trials as a protective agent in congestive heart failure, in treating severe preeclampsia, and as an anti-fibrotic agent in systemic sclerosis. Upon relaxin binding RXFP1 activation leads to the activation of adenylate cyclase (AC) via Gs. cAMP will activate PKA, which phosphorylates many signaling proteins. Thus, detection of cAMP increase is an easy and reliable indication of relaxin receptor activation. To screen for agonists of the relaxin receptor, a HEK293T cell line stably transfected with RXFP1 was used. RXFP1 activation was assayed by changes in cAMP levels as detected with a time-resolved fluorescence energy transfer (TR-FRET) cAMP detection kit. This assay measures activation of a cell expressing RXFP2, another GPCR targeted by relaxin, to determine the selectivity of compounds for RXFP1.
NCGC Assay Protocol Summary: This is a cell-based assay for cAMP second messenger response to screen for agonists of the RXFP2 receptor. The assay was conducted in the presence of a PDE4 inhibitor (Ro 20174). The cells were lysed and the cAMP levels were measured with a TR-FRET cAMP kit. Presence of cAMP in the cell lysate disrupts binding between the cryptate-labeled anti-cAMP and d2-labeled cAMP pair, leading to a decrease in the TR-FRET signal. Data were normalized to the controls for basal activity (buffer only) and 100% activity (29 nM porcine relaxin). The EC50 values were determined from concentration-response data modeled with the standard Hill equation 1536-well assay protocol for the HEK293 RXFP2 cAMP assay: (1) Add 3 ul HEK293 RXFP2 cell culture. 2000 cells/well in DMEM/F12, 10% FBS, 1x Pen/Strep (dispensed offline with MultiDrop Combi). (2) Incubate 16-24 hr at 37C, 5% CO2. (3) Add 1 ul 400uM Ro20174 in DPBS, 0.05% BSA, 0.005% Tween 20. (3) Add 23 nl compounds in DMSO solution. Final concentration was 0.5 - 58 uM. (4) Incubate 30 min at 37C, 5% CO2. (5) Add 1 ul cAMP-d2 in lysis buffer (HTRF cAMP HiRange kit, CisBio). (6) Add 1 ul anti-cAMP antibody-cryptate in lysis buffer (HTRF cAMP HiRange kit, CisBio). […]
`Nc1ncc2[nH]cnc2n1`: the Potency was 17.4 µM (active). Turning to `CCNC(=O)[C@H]1O[C@@H](n2cnc3c(N)ncnc32)[C@H](O)[C@@H]1O`, the Potency is 0.974 µM (active). As to `CCC(Oc1cc(Cl)ccc1Cl)C(=O)N1CCC2(CC1)OCCO2` (centres undefined), the Potency result is “inactive”.

For `O=C(O)c1sc2cc(Cl)ccc2c1Cl`, the Potency entry is “inactive”.
